Screening data deposited in PubChem BioAssay by Paczesny and Yang Labs, IUPUI and University of Michigan.
ST2 inh = inhibitors of human ST2 (IL1RL1) binding to IL-33, primary screen, biochemical, AlphaLISA. Interleukin-1 receptor-like 1 (Homo sapiens), Q01638. AlphaLISA ST2-Fc/biotin-IL-33 interaction, 1 h. inhibition, % for hits at 17 µM. hit rate 2.3% among 78,000. AID 1259354, 2018; in the data active = inhibition above about 30%
Target sequence (Q01638 whole entry, looked up): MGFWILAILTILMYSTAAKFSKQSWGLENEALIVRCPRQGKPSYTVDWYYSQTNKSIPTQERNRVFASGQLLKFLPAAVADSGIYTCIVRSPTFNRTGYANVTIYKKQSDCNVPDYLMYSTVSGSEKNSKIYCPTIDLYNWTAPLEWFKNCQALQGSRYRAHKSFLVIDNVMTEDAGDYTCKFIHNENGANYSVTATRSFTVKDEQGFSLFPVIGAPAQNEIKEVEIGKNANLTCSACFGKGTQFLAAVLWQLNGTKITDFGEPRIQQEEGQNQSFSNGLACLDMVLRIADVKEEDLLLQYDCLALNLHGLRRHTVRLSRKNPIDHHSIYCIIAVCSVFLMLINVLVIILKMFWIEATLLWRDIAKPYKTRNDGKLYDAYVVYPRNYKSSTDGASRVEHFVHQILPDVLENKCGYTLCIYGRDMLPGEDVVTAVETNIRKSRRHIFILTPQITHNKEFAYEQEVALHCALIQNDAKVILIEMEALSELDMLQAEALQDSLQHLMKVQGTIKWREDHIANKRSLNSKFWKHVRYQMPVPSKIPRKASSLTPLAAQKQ
Active calls of the source: *; i = inactive. The entries come from a sample that favours hits as a whole.

SMILES	ST2 inh
Fc1cnccc1-c1cccc2c1CCNC2	i
CCCS(=O)(=O)N1C[C@@H]2C[C@H](C1)c1c(-c3ccc4ccccc4c3)ccc(=O)n1C2	i
Cc1cccc(NC(c2ccc(N(C)C)cc2)c2ccc3ccc(C)nc3c2O)n1 (centres undefined)	44%*
O=C1C2CCCN2C(c2ccco2)N1c1ccccn1 (centres undefined)	i
O=[N+]([O-])c1ccc(CN2CCN(c3ccc(Cl)cc3)CC2)cc1	i
O=C(NC[C@H]1C[C@@H]2CCN1C[C@@H]2CN1CCN(c2ccccn2)CC1)c1ccccc1	i
COc1ccc(CN2CCN(c3ccc(F)cc3)CC2)c(OC)c1	i
O=S(=O)(NC[C@H]1C[C@@H]2CCN1C[C@@H]2CN1CCN(c2ccc(F)cc2)CC1)c1ccccc1	i
N#CC1=C(N)Oc2c(c(=O)oc3ccccc23)C1c1ccc(F)cc1 (centres undefined)	i
O=C(C1CC1)N1C[C@@H]2C[C@H](C1)c1c(-c3ccc(OC(F)(F)F)cc3)ccc(=O)n1C2	i
Cc1ccccc1N1CCN(Cc2ccc(F)cc2)CC1	i
CN1CCN(Cc2ccc(F)c(Br)c2)CC1	i
CN(CCc1ccccn1)C[C@H]1CN2CC[C@H]1C[C@@H]2CNS(C)(=O)=O	i
COCCNC(=S)NC[C@H]1C[C@@H]2CCN1C[C@@H]2CN1C[C@@H]2C[C@H](C1)c1cccc(=O)n1C2	i
COc1ccc2n[nH]c(CN3CC[C@H](CO)[C@H](O)C3)c2c1	i
Fc1ccc(N2CCN(Cc3ccccc3)CC2)cc1	i
CSc1ccc(-c2ccc3n(c2=O)C[C@@H]2CNC[C@H]3C2)cc1	i
CN1CCC2(CC1)CN(C(=O)c1cc(=O)[nH]c(=O)[nH]1)CCCN2C	i
COc1ccc(N2CCN(Cc3ccc(Cl)cc3Cl)CC2)cc1	36%*
O=[N+]([O-])c1ccc(N2CCN(Cc3ccc(O)cc3)CC2)cc1	i
CN1CCN(C[C@H]2CN3CC[C@H]2C[C@@H]3CNC(=O)c2ccccc2)CC1	i
COc1ccc(CN2CCN(c3ccccc3)CC2)c(OC)c1	i
CSc1ccc(-c2ccc3n(c2=O)C[C@H]2C[C@@H]3CN(C(=O)CCC(=O)O)C2)cc1	i
COc1ccc(CN2CCN(Cc3ccccc3Cl)CC2)cc1Br	i
CN1C(=O)C(=Cc2cccn2-c2cccc([N+](=O)[O-])c2)C(=O)N(C)C1=O	i
SMILES	ST2 inh
Cc1cc(C)c(C)c(OCC(=O)N2CCN(C)CC2)c1	i
Fc1ccc(N2CCN(Cc3ccc(F)c(Br)c3)CC2)cc1	i
Fc1ccc(N2CCN(C[C@H]3CN4CC[C@H]3C[C@@H]4CNC(=S)NCCN3CCOCC3)CC2)cc1	i
O=C(Nc1ccccc1)[C@H]1CN2CC[C@H]1C[C@@H]2Cn1cc(-c2cccc(O)c2)nn1	i
N#CC1=C(N)Oc2n[nH]c(-c3ccc(F)cc3)c2C1c1ccc(F)cc1 (centres undefined)	32%*
COc1ccc(-n2c(/C=C\c3ccccc3F)nc3ccccc3c2=O)c(OC)c1	30%*
CCc1ccc2occ(CC(=O)N3CCN(C)C4(CCN(C)CC4)C3)c2c1	i
CC(=O)c1ccc(N2CCN(Cc3ccc(C)cc3)CC2)cc1	i
O=C(Nc1ccc2n(c1=O)C[C@H]1C[C@@H]2CN(C(=O)c2ccccc2)C1)c1cccs1	i
Cc1ccnc(-n2c(C)nc3ccccc3c2=O)c1	i
Cc1ccccc1CN1CCN(c2cccc(Cl)c2)CC1	i
CN(C)c1ccc(CN2CCN(c3ccc(F)cc3)CC2)cc1	38%*
NC(Cc1cc(O)c(O)cc1O)C(=O)O (centres undefined)	95%*
COCC(=O)NC[C@H]1C[C@@H]2CCN1C[C@@H]2CN1CCN(c2ccccc2OC)CC1	i
O=C(NC1CCCCCCC1)c1cn(CC2CCCO2)cc(C(=O)N2CCSCC2)c1=O (centres undefined)	i
CC(C)(C)C(=O)N1C[C@@H]2C[C@H](C1)c1ccc(-c3cccc(C(F)(F)F)c3)c(=O)n1C2	i
COCCNC(=S)NC[C@H]1C[C@@H]2CCN1C[C@@H]2CN1CCSCC1	i
CCOC(=O)c1c(C)n(C2CCCCC2)c2ccc(OC(C)=O)cc12	i
COc1ccc(/C=C/c2nc3ccccc3c(=O)n2-c2ccccc2[N+](=O)[O-])cc1	44%*
Cc1ccc(-n2c(C)nc3ccc(I)cc3c2=O)c([N+](=O)[O-])c1	i
COc1cc(C)c(CN2CCN(c3ccc(F)cc3)CC2)cc1C	i
COc1cc(OC)c(CN2CCN(c3ccccc3)CC2)cc1Br	36%*
COc1ccccc1N1C(=O)C2[C@H](C1=O)[C@@]1(Cl)C(Cl)=C(Cl)[C@@]2(Cl)C1(Cl)Cl (some centres undefined)	i
CC(C)(C)c1ccc(OCCNc2ccc([N+](=O)[O-])c3cccnc23)cc1	55%*
COc1ccc(CN2CCN(C)CC2)c(OC)c1C	i
CC(=O)NCCNC(=O)[C@H]1CN2CCC1C[C@@H]2Cn1cc(-c2cccc(N)c2)nn1 (some centres undefined)	i
